AC50 and outcome data for 13 compounds are collected here from PubChem BioAssay (EPA / NIEHS).

Read-out in one experiment: CD69, CD69 (gene 969)
In words: BSK_SAg_CD69: BioMAP Diversity Plus: SAg Assay for CD69 Biomarker Activity (AID 2283089).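 On AC50: cell surface CD69 protein quantified by ELISA with fluorescence detection.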 The note with it: primary human HUVEC with PBMC; actives raise or lower the signal. In a few lines:
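HUVEC co-cultured with PBMC were dosed with chemical, and CD69 was measured by ELISA with fluorescence read-out 24 h later. Bidirectional curve fitting used DMSO as negative control and activity baseline.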

Read-out in experiment [1]: Monocyte Chemoattractant Protein-1 (MCP1), CCL2 (gene 6347)
In words: BSK_SAg_MCP1: BioMAP Diversity Plus: SAg Assay for Monocyte Chemoattractant Protein-1 (MCP1) Biomarker Activity (AID 2283090). The note with it: primary human HUVEC with PBMC; actives raise or lower the signal. An outline of the steps:
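Values derive from bidirectional fitting of ELISA-measured MCP1 against DMSO controls. Readings were taken 24 h after dosing human vascular endothelial cells co-cultured with peripheral blood mononuclear cells under superantigen stimulation.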

Read-out in experiment [2]: E-selectin (Homo sapiens) (UniProt P16581)
In words: BSK_SAg_Eselectin: BioMAP Diversity Plus: SAg Assay for Eselectin Biomarker Activity (AID 2283091). The note with it: primary human HUVEC with PBMC; actives raise or lower the signal. In a few lines:
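Cell-surface E-selectin is read by ELISA at 24 h in the SAg co-culture of HUVEC and PBMC. Curves are fitted in both directions relative to DMSO. Parallel SRB total-protein staining tracks overt toxicity.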

Read-out in experiment [3]: Monokine induced gamma interferon (MIG), CXCL9 (gene 4283)
In words: BSK_SAg_MIG: BioMAP Diversity Plus: SAg Assay for Monokine induced gamma interferon (MIG) Biomarker Activity (AID 2283092). The note with it: primary human HUVEC with PBMC; actives raise or lower the signal. An outline of the steps: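 HUVEC plus human PBMC co-culture, chemicals dosed and MIG (CXCL9) quantified by ELISA at 24 h. Bidirectional curve fitting against DMSO as negative control and baseline, so both gain and loss of signal count as activity.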

Experiment [4] is described as follows: BSK_SAg_PBMCCytotoxicity: PBMC Cytotoxicity Assessment in the BioMAP Diversity Plus: SAg Assay (AID 2283093).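 Further: PBMC viability measured as Alamar Blue reduction fluorescence at 546/580 nm; fitted both ways against DMSO so a hit may be loss or gain of signal.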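 On AC50: PBMC superantigen activated with SEB plus TSST-1 one hour after compound addition.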 The note with it: primary human HUVEC with PBMC. In a few lines: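 Alamar Blue reduction (6 h, ex/em 546/580 nm) read after 90 h culture of PBMC pre-dosed 1 h then stimulated with SEB plus TSST-1, 20 ng/mL each. Gain or loss of signal fitted relative to DMSO.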

Read-out in experiment [5]: Interleukin-8 (IL8), CXCL8 (gene 3576)
In words: BSK_SAg_IL8: BioMAP Diversity Plus: SAg Assay for Interleukin-8 (IL8) Biomarker Activity (AID 2283094). The note with it: primary human HUVEC with PBMC; actives raise or lower the signal. In a few lines:
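Primary human endothelial cells with PBMC, exposed 24 h; IL-8 determined by ELISA, analysed bidirectionally relative to DMSO.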

The nature of experiment [6]: BSK_SAg_Proliferation: Cell Proliferation Assessment in the BioMAP Diversity Plus: SAg Assay (AID 2283095).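 Further: relative cell number as total protein by SRB absorbance in sub-confluent culture.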 The note with it: primary human HUVEC with PBMC. In a few lines: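 A human primary co-culture of umbilical vein endothelium and blood mononuclear cells receives compound; relative cell number is quantified at 96 h by SRB staining and 560 nm absorbance, with DMSO-referenced bidirectional curve fitting.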

The nature of experiment [7]: BSK_SAg_SRB: Viability Assessment in the BioMAP Diversity Plus: SAg Assay (AID 2283096).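 Further: cells read one day after compound addition; hits may be either gain or loss of signal compared with DMSO.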 The note with it: primary human HUVEC with PBMC. In a few lines:
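SRB absorbance at 560 nm served as the viability read-out. Cells (HUVEC plus peripheral blood mononuclear cells) were TCA-fixed and stained 24 h post-dosing; activity fitted in both directions against DMSO controls.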

The target of experiment [8] is human CYP2A6, CYP2A6 (gene 1548) (UniProt P11509). In words: NVS_ADME_hCYP2A6: NovaScreen (NVS) CYP450-related Enzyme Activity (ADME) Assay for human CYP2A6 (AID 2283099; active means hit-call score of the fitted dose curve at least 0.9, where 1 is the maximum). An outline of the steps:
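Compounds screened at 10 uM (duplicate) and, if active, titrated to a 20 uM top concentration against insect-cell-expressed CYP2A6. Loss of fluorescent product signal after 0.5 h, relative to acetonitrile baseline, indicates inhibition.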

Experiment [9] deals with human CYP2D6, CYP2D6 (gene 1565) (UniProt P10635). In words: NVS_ADME_hCYP2D6: NovaScreen (NVS) CYP450-related Enzyme Activity (ADME) Assay for human CYP2D6 (AID 2283107; active means hit-call score of the fitted dose curve at least 0.9, where 1 is the maximum). In a few lines: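 Fluorescence readout of recombinant CYP2D6 (insect-cell derived) activity after 1 h incubation with test chemical. Acetonitrile served as baseline, loss-of-signal direction. Single-concentration duplicate screening at 10 uM preceded concentration-response retesting.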
Chain of human CYP2D6, CYP2D6 (gene 1565) (P10635 whole entry, looked up): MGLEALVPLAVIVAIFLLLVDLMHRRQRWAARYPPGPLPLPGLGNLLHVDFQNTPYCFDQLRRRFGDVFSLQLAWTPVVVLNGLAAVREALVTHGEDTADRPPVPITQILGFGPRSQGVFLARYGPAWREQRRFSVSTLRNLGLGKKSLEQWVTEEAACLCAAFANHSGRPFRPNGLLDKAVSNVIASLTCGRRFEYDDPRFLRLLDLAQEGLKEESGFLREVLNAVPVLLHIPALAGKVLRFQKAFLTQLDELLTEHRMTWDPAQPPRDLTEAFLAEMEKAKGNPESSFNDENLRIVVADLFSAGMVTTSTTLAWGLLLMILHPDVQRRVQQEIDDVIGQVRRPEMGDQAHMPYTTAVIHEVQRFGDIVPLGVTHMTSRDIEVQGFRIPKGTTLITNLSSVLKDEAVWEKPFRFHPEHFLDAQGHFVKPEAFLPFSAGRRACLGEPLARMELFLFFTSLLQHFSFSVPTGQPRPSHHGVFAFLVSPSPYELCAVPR

The target in experiment [10] is Cytochrome P450 3A4 (Homo sapiens) (UniProt P08684). In words: NVS_ADME_hCYP3A4: NovaScreen (NVS) CYP450-related Enzyme Activity (ADME) Assay for human CYP3A4 (AID 2283110; active means hit-call score of the fitted dose curve at least 0.9, where 1 is the maximum). An outline of the steps:
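Compounds screened in duplicate at 10 uM, with follow-up concentration-response for actives, against insect-cell-expressed recombinant enzyme. Activity read by fluorescence 0.33 h after dosing; loss of signal versus acetonitrile control indicates inhibition.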

In experiment [11] the target is rat CYP2A1, Cyp2a1 (gene 24894) (UniProt P11711). In words: NVS_ADME_rCYP2A1: NovaScreen (NVS) CYP450-related Enzyme Activity (ADME) Assay for rat CYP2A1 (AID 2283114). An outline of the steps:
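Cell-free fluorescence enzyme-activity read on recombinant rat CYP2A1, taken 0.75 h post-dosing. Compounds were screened in duplicate at 10 uM, then hits tested in concentration series (max 20 uM); inhibition scored relative to acetonitrile baseline.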

The target of experiment [12] is human CYP19A1, CYP19A1 (gene 1588) (UniProt P11511). In words: NVS_ADME_hCYP19A1: NovaScreen (NVS) CYP450-related Enzyme Activity (ADME) Assay for human CYP19A1 (AID 2283098; active means hit-call score of the fitted dose curve at least 0.9, where 1 is the maximum;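 on AC50: potency for inhibitors seen as loss of fluorescent enzyme signal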). An outline of the steps:
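Primary testing was in duplicate at a single 10 uM concentration, with actives followed up in concentration-response series. Fluorescence read-out of recombinant enzyme activity at 0.5 h, cell-free. Acetonitrile was the negative-control baseline.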

Experiment [13] has as its target human CYP2C9, CYP2C9 (gene 1559) (UniProt P11712). In words: NVS_ADME_hCYP2C9: NovaScreen (NVS) CYP450-related Enzyme Activity (ADME) Assay for human CYP2C9 (AID 2283108; active means hit-call score of the fitted dose curve at least 0.9, where 1 is the maximum). An outline of the steps:
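Fluorescence readout of CYP2C9 activity (SF9-expressed human enzyme) at 0.75 h. The primary screen used 10 uM in duplicate, with concentration-response follow-up for actives; acetonitrile was the negative control.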

Experiment [14] concerns the target human CYP1A1, CYP1A1 (gene 1543) (UniProt P04798). In words: NVS_ADME_hCYP1A1: NovaScreen (NVS) CYP450-related Enzyme Activity (ADME) Assay for human CYP1A1 (AID 2283100; active means hit-call score of the fitted dose curve at least 0.9, where 1 is the maximum). An outline of the steps:
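Chemicals were first tested in duplicate at 10 uM, and those passing a 30% inhibition threshold were rerun as concentration series topping at 20 uM. Fluorescence read-out of recombinant enzyme turnover after 1 h, relative to acetonitrile.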

Experiment [15] has as its target human CYP2B6, CYP2B6 (gene 1555) (UniProt P20813). In words: NVS_ADME_hCYP2B6: NovaScreen (NVS) CYP450-related Enzyme Activity (ADME) Assay for human CYP2B6 (AID 2283101; active means hit-call score of the fitted dose curve at least 0.9, where 1 is the maximum). In a few lines:
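Recombinant human CYP2B6 with fluorogenic substrate, read by fluorescence intensity 1 h after dosing. Primary screen in duplicate at 10 uM, actives followed in concentration series; signal loss relative to acetonitrile control.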

Experiment [16] addresses Cytochrome P450 2C18 (Homo sapiens) (UniProt P33260). In words: NVS_ADME_hCYP2C18: NovaScreen (NVS) CYP450-related Enzyme Activity (ADME) Assay for human CYP2C18 (AID 2283103). In a few lines: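 Enzyme activity measured by fluorescence 0.5 h after compound addition, using recombinant CYP2C18 and a specific substrate. Actives from duplicate 10 uM screening were retested in concentration series (top 20 uM); acetonitrile served as negative baseline.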

In experiment [17] the target is human CYP1A2, CYP1A2 (gene 1544) (UniProt P05177). In words: NVS_ADME_hCYP1A2: NovaScreen (NVS) CYP450-related Enzyme Activity (ADME) Assay for human CYP1A2 (AID 2283102; active means hit-call score of the fitted dose curve at least 0.9, where 1 is the maximum). An outline of the steps:
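Enzyme activity of insect-cell-expressed human CYP1A2 measured by fluorescence 0.5 h after compound addition, relative to acetonitrile. Compounds first tested in duplicate at 10 uM, actives followed up in concentration series.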

Molecules are shown by their SMILES. Results filed as inconclusive are left out. Calls of active or inactive are those of the source. How the source made its calls, unless noted: active means hit-call score of the fitted dose curve at least 0.9, where 1 is the maximum; inactive means score below 0.9.

Chain of E-selectin (Homo sapiens) (P16581 whole entry, looked up): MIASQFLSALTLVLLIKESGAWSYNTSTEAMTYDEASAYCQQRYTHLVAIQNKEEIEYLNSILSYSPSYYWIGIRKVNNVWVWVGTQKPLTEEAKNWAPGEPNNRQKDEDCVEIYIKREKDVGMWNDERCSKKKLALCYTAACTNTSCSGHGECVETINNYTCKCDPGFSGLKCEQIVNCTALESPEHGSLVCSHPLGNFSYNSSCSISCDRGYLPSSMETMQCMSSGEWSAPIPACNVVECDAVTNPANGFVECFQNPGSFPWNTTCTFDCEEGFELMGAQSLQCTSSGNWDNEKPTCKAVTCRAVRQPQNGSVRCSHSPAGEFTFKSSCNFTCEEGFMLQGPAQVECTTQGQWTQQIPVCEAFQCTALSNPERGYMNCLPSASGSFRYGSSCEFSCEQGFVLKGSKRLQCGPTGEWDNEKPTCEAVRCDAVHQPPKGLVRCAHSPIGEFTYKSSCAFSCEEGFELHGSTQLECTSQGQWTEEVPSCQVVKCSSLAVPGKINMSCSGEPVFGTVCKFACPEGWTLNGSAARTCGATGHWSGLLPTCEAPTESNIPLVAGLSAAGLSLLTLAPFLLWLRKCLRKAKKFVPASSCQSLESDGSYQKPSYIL
Chain of human CYP19A1, CYP19A1 (gene 1588) (P11511 whole entry, looked up): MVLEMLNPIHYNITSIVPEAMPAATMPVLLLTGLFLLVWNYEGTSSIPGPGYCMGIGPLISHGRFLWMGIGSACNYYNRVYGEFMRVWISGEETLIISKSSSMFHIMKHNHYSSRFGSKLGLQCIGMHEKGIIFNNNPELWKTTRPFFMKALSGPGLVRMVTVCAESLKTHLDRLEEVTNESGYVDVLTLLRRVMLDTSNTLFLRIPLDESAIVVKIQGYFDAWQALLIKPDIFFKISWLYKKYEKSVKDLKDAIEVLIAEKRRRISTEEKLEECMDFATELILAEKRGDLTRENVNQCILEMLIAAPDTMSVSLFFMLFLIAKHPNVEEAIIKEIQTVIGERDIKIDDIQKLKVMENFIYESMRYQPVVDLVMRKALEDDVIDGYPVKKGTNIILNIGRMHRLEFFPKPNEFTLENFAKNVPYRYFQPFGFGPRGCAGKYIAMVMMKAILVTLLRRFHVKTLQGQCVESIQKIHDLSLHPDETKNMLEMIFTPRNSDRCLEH
Chain of Cytochrome P450 3A4 (Homo sapiens) (P08684 whole entry, looked up): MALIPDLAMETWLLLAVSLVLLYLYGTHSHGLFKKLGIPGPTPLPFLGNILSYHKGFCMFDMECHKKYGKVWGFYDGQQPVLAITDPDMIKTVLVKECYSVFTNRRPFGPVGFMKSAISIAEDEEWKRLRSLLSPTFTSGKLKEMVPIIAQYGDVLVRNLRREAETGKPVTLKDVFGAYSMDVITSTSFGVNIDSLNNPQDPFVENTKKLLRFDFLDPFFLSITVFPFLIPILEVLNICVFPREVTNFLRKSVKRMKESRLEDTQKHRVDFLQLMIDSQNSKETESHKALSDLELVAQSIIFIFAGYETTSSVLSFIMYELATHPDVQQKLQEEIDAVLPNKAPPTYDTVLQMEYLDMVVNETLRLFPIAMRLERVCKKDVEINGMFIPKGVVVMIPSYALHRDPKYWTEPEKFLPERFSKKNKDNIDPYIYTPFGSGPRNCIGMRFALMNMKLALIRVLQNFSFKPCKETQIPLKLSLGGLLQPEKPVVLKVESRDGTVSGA
Chain of rat CYP2A1, Cyp2a1 (gene 24894) (P11711 whole entry, looked up): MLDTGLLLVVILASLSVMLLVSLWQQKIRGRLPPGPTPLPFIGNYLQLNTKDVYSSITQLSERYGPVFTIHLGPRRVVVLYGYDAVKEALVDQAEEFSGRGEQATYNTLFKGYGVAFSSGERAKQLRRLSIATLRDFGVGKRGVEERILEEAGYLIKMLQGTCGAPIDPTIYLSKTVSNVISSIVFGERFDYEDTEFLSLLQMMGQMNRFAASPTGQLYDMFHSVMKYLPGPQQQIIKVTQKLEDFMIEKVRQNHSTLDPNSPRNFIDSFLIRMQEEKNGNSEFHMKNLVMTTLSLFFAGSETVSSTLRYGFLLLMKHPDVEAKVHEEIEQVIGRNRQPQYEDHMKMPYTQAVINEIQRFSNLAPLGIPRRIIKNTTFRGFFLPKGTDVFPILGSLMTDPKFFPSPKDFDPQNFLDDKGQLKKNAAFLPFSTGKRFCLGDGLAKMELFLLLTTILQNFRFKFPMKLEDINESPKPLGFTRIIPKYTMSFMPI
Chain of human CYP2C9, CYP2C9 (gene 1559) (P11712 whole entry, looked up): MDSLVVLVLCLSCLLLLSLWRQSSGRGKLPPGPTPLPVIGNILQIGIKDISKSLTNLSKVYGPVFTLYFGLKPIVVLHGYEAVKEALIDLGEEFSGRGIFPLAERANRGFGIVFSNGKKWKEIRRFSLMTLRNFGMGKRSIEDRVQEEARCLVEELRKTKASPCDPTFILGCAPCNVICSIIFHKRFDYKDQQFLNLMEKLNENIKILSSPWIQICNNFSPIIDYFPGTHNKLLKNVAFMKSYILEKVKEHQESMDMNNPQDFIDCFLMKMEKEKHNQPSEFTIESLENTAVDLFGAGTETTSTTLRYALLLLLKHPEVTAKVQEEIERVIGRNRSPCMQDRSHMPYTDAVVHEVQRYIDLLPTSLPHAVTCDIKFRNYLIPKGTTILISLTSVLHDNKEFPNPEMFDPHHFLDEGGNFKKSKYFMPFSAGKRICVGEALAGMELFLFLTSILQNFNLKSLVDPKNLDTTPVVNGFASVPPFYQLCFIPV
Chain of human CYP1A1, CYP1A1 (gene 1543) (P04798 whole entry, looked up): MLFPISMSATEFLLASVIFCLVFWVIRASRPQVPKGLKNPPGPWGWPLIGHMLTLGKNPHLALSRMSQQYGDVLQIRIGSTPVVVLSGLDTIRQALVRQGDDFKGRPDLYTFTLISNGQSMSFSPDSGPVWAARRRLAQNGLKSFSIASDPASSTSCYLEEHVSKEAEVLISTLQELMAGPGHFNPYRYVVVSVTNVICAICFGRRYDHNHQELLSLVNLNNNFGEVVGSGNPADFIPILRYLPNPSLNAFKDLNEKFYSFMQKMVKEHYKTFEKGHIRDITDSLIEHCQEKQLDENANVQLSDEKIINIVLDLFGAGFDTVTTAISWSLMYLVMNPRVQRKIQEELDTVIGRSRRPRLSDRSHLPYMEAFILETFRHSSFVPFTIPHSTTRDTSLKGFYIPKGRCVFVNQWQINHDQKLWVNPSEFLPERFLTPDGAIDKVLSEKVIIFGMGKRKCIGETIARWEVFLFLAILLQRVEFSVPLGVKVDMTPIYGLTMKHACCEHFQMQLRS
Chain of human CYP2A6, CYP2A6 (gene 1548) (P11509 whole entry, looked up): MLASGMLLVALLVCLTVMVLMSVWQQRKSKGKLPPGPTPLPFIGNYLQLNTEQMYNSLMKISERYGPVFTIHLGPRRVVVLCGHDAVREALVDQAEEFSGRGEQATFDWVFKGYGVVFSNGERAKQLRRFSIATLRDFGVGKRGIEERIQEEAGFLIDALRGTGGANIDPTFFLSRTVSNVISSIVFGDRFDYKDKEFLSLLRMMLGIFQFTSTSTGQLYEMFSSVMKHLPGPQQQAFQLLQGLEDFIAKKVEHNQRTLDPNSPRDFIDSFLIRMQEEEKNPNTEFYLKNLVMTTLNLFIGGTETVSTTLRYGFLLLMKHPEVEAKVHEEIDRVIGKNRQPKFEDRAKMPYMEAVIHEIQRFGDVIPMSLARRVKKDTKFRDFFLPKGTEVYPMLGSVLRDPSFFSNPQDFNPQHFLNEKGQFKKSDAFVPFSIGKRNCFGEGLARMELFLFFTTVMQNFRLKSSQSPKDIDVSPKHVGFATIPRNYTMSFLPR
Chain of Cytochrome P450 2C18 (Homo sapiens) (P33260 whole entry, looked up): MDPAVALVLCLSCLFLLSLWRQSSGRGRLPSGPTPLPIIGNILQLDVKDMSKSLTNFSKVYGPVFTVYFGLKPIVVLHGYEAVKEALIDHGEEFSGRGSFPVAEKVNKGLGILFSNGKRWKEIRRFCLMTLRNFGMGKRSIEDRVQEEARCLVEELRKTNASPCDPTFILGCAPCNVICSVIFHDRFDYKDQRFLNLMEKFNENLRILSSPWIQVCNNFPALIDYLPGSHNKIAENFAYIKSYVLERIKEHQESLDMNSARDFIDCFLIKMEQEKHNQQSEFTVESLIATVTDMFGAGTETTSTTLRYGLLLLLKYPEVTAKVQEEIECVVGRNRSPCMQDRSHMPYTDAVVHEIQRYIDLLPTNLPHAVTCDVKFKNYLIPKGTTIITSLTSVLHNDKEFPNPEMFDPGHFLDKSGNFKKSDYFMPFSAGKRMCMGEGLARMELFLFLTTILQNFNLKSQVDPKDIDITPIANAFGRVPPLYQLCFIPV

As to `CCCCCCCCc1ccc(O)cc1`, the concentration at half-maximal activity (AC50) was 31.7 µM (active) with CD69, CD69 (gene 969); 32.6 µM (active) in experiment [1]; 29.2 µM (active) in [2]; 35.6 µM (active) in [3]; 29 µM (active) in [4]; 32.2 µM (active) in experiment [5]. Further, the AC50 was 19.3 µM (active) in experiment [6] and 38.2 µM (active) in experiment [7]. The result in experiment [8] was inactive.

With `Nc1cccc2ccccc12`, the outcome with CD69, CD69 (gene 969) is “inactive”; in experiment [1], “inactive”; in experiment [2], “inactive”; in [3] it was “inactive”; in experiment [4], “inactive”; in experiment [5], “inactive”. For the same compound, the outcome in experiment [6] and in [7] was inactive. For the same compound, the concentration at half-maximal activity (AC50) in experiment [9] was 3.45 µM (active).

As for `CC12CC1(C)C(=O)N(c1cc(Cl)cc(Cl)c1)C2=O` (stereo not given), the outcome in the experiment with CD69, CD69 (gene 969) was “inactive”; in experiment [1] it was “inactive”; in [2] it was “inactive”; in experiment [3], “inactive”; in experiment [4] it was “inactive”; in experiment [5] it was “inactive”. For the same compound, the outcome in experiment [6], in [7] and in experiment [10] was inactive. In addition, the concentration at half-maximal activity (AC50) in [11] was 0.881 µM (active).

As to `O=C1C(Cl)=C(Cl)C(=O)c2ccccc21`, in [12], the AC50 is 7.68 µM (active).

On to `Nc1ccc(-c2ccc(N)c(Cl)c2)cc1Cl`, for which the outcome with CD69, CD69 (gene 969) was “inactive”; in experiment [1], “inactive”; in experiment [2], “inactive”; in [3], “inactive”; in [4], “inactive”; in [5], “inactive”. Further, in experiment [6], the result was inactive. The AC50 in experiment [7] was 8.93 µM (active); in experiment [13], 1.24 µM (active).

Turning to `Clc1ccc(C2(Cn3cncn3)CC(Br)CO2)c(Cl)c1` (stereo not given), the AC50 in experiment [12] was 5.55 µM (active); in experiment [15], 1.16 µM (active); in [16] it was 6.47 µM (active); in experiment [13], 6.63 µM (active); in [10], 2 µM (active); in experiment [11], 0.577 µM (active). The outcome in experiment [14] was inactive.

In the case of `CCOC(=O)/C=C(C)/C=C/C[C@@H](C)CCCC(C)C`, the half-maximal activity concentration (AC50) with CD69, CD69 (gene 969) is 20 µM (active); in experiment [1], 29 µM (active); in [2] it was 22.4 µM (active); in [4] it was 26.4 µM (active); in experiment [5] it was 20 µM (active); in experiment [6], 31.5 µM (active). Also, in experiment [7], the AC50 was 33.1 µM (active). Further, the outcome in experiment [3] was inactive.

On to `CCC[CH2][Sn]([Cl])([Cl])[Cl]`, for which the compound was classed as inactive in experiment [12].

For `COc1cc(OC)nc(NC(=O)NS(=O)(=O)c2ncccc2C(=O)N(C)C)n1`, the outcome with CD69, CD69 (gene 969) was “inactive”; in experiment [1], “inactive”; in [2] it was “inactive”; in experiment [3], “inactive”; in [4], “inactive”; in [5], “inactive”. In addition, the outcome in experiment [6] and in experiment [7] was inactive.

`[O-][Cl+2]([O-])O`: the AC50 in experiment [12] is 5.58 µM (active).

As for `CCC(C)(C)c1ccc(O)c(C(C)(C)CC)c1`, the concentration at half-maximal activity (AC50) in the experiment with CD69, CD69 (gene 969) was 13.7 µM (active); in experiment [2], 9.83 µM (active); in experiment [3], 20.8 µM (active); in experiment [4] it was 9.42 µM (active); in [5] it was 9.58 µM (active); in experiment [6], 7.43 µM (active). Further, the concentration at half-maximal activity (AC50) in experiment [7] was 14.6 µM (active).

For `COc1cc2c(cc1OC)[C@@]13CCN4CC5=CCO[C@H]6CC(=O)N2[C@H]1[C@H]6[C@H]5C[C@H]43`, the AC50 in experiment [9] was 5 µM (active).

As to `O=C(Nc1ccc2[nH]ccc2c1)c1cc2cc(F)ccc2n1Cc1cccc(F)c1`, the AC50 in the experiment with CD69, CD69 (gene 969) was 10.6 µM (active); in experiment [1], 9.29 µM (active); in [2] it was 12.8 µM (active); in experiment [3], 12.7 µM (active); in experiment [4], 9.98 µM (active); in experiment [5], 6.87 µM (active). In addition, the concentration at half-maximal activity (AC50) was 6.62 µM (active) in experiment [6] and 14.6 µM (active) in experiment [7]. Also, in experiment [17], the result was inactive.

The term AC50 denotes the midpoint of the concentration-response curve, whichever way the signal moves.
